ChEMBL document CHEMBL3433997, “St. Jude Leishmania screening dataset” (2016)

Tests used:
Format in all cases: functional
[1] = target: Solute carrier family 2, facilitated glucose transporter member 1 (Homo sapiens) (UniProt P11166); test: ST_JUDE_LEISH: Cytotoxicity at 2uM final concentration against transgenic Leishmania Mexicana promastigotes LmGLUT1 that are glucose transport deficient and complemented with the human glucose transporter GLUT1. Activity is measured by DNA content using SYBR green in vitro
[2] = target: Hexose transporter 1 (Plasmodium falciparum) (UniProt O97467); test: ST_JUDE_LEISH: Cytotoxicity at 2uM final concentration against transgenic Leishmania Mexicana promastigotes LmPfHT that are glucose transport deficient and complemented with the Plasmodium falciparum hexose transporter. Activity is measured by DNA content using SYBR green in vitro
[3] = target: Glucose transporter (Leishmania mexicana) (UniProt O61059); test: ST_JUDE_LEISH: Cytotoxicity at 2uM final concentration against transgenic Leishmania Mexicana promastigotes LmGT2 that are glucose transport deficient and complemented with the L. Mexicana glucose transporter 2. Activity is measured by DNA content using SYBR green in vitro

Chain of Solute carrier family 2, facilitated glucose transporter member 1 (Homo sapiens) (P11166 whole entry): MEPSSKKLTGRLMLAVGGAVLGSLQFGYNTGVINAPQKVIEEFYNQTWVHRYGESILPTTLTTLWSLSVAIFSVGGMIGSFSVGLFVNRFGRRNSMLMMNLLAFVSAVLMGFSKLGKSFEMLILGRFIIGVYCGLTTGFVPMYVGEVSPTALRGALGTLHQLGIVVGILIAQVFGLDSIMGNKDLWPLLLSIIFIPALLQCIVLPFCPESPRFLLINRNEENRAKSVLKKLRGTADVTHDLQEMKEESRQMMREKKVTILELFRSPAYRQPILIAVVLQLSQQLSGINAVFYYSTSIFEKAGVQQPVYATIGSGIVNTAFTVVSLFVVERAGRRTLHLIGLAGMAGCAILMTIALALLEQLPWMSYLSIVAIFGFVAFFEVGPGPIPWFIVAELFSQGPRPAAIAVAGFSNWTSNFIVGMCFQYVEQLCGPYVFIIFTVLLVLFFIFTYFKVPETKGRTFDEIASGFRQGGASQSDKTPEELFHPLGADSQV

CCOC(=O)c1ccc(NC(=O)N[C@@H](Cc2ccccc2)C(=O)NC2CCN(Cc3ccc(OCCCN(C)C)cc3)C2)cc1 (some centres not stated) showed an inhibition [1] of -0.91%, an inhibition [2] of 0.74% and an inhibition [3] of 0.98%.

With C#CCNCc1ccc(-c2cccc(-c3nc4cccc(C)c4[nH]3)c2)cc1 the inhibition [1] was 6.77%, the inhibition [2] was 4.1% and the inhibition [3] was 3.18%.

Molecule CS(=O)(=O)Nc1cccc(-c2cnc3[nH]cc(-c4cc(N)cc(C(=O)O)c4)c3c2)c1 has an inhibition [1] of 0.76%, an inhibition [2] of 1.94% and an inhibition [3] of -0.41%.

For COc1ccc2nccc(NCC3(O)CCN(CCc4ccc5c(c4)OCCO5)CC3)c2n1, the inhibition [1] was 4.99%, the inhibition [2] was 4.58% and the inhibition [3] was 0.15%.

Work on c1ccc(CNc2nc(NCCc3c[nH]cn3)nc(N3CCCC4CCCCC43)n2)cc1 (configuration not stated) yielded an inhibition [1] of -1.84%, an inhibition [2] of -0.22% and an inhibition [3] of -1.46%.

For COc1cc(NC(=O)/C=C/c2cccc3ccoc23)ccc1OCCN(C(C)C)C(C)C, the inhibition [1] was 9.36%, the inhibition [2] was 3.8% and the inhibition [3] was 1.81%.

O=C(C1COc2ccccc2O1)N(CCCn1ccnc1)Cc1csc(-c2ccc(CNCc3ccccc3)cc2)n1 (configuration not stated) gave an inhibition [1] of 3.99%, an inhibition [2] of 4.14% and an inhibition [3] of 2.05%.

CC(=NNC(=N)N)c1ccc2ccc3ccccc3c2c1 was tested, and the inhibition [1] was 0.27%, the inhibition [2] was 1.38% and the inhibition [3] was 0.74%.

Work on Cc1cc(-c2cccc3c(NC(=O)N4CCc5cc6nccc(N7CCN8CCC[C@H]8C7)c6cc54)cccc23)cc(C)n1 yielded an inhibition [1] of 4.48%, an inhibition [2] of 2.56% and an inhibition [3] of 1.59%.

In the case of FC(F)(F)c1ccc(CSc2ccc3nnc(-c4ccccn4)n3n2)cc1, the inhibition [1] is reported as 9.17%, the inhibition [2] is reported as 9.71% and the inhibition [3] is reported as 7.64%.

COc1ccc(CNCCc2cccs2)cc1-c1ccc(S(=O)(=O)NCCN2CCCC2)cc1 gave an inhibition [1] of 5.85%, an inhibition [2] of 5.79% and an inhibition [3] of 2.85%.

For NC(=O)NC(=O)C=Cc1ccco1, the inhibition [1] was 0.54%, the inhibition [2] was 1.9% and the inhibition [3] was 1.91%.

Work on COc1ccc2nccc([C@@H](O)CN3CCC(NC(=O)C(c4ccsc4)N4CCN(c5ccccc5OC)CC4)CC3)c2c1 (some centres not stated) yielded an inhibition [1] of 1.93%, an inhibition [2] of 1.41% and an inhibition [3] of 0.49%.

For O=C(CN(c1cccc(C(F)(F)F)c1)S(=O)(=O)c1ccc(Cl)cc1)NCCC(c1ccccc1)c1ccccc1, the inhibition [1] was -0.18%, the inhibition [2] was -0.47% and the inhibition [3] was -2.89%.

With O=C(NC1CC1)c1ccc(N2CCOc3ccc(Cl)cc32)s1 the inhibition [1] was 2.19%, the inhibition [2] was 1% and the inhibition [3] was 1.54%.

CCC1(CC)CN(c2ccccc2)c2ccc(O)cc2S(=O)(=O)C1CC(C)C (configuration not stated) was tested, and the inhibition [1] was 0.72%, the inhibition [2] was 0.32% and the inhibition [3] was 0.3%.

Molecule OC(CNc1ccnc(Nc2cccc(Cl)c2)n1)c1ccccc1C(F)(F)F (configuration not stated) has an inhibition [1] of 4.32%, an inhibition [2] of 4.32% and an inhibition [3] of -0.94%.

CCCC(C)n1ccc2c3c(N)nc(N)nc3ccc21 (configuration not stated) gave an inhibition [1] of 47.3%, an inhibition [2] of 56.9% and an inhibition [3] of 29.7%.

For CCOc1c(Br)cc(Cl)cc1CNCCCNc1nc2ccccc2[nH]1, the inhibition [1] was 1.77%, the inhibition [2] was 1.74% and the inhibition [3] was 3%.

Work on O=C(/C=C/c1ccc(Cl)cc1)NCCCCCN1CCC(c2c[nH]c3ccccc23)CC1 yielded an inhibition [1] of 3.62%, an inhibition [2] of 3.59% and an inhibition [3] of 0.35%.

Molecule FC(F)(F)c1ccc2[nH]c(-c3ccc(-c4cccc(CNCCN5CCNCC5)c4)cc3)nc2c1 has an inhibition [1] of 0.53%, an inhibition [2] of -0.94% and an inhibition [3] of -1.87%.

Clc1ccc(OCc2ccccc2)c(-c2nc(-c3nc4ncc(Br)cc4[nH]3)cs2)c1 gave an inhibition [1] of 4.08%, an inhibition [2] of 4.1% and an inhibition [3] of 1.99%.

Cc1ccccc1Nc1cc(Nc2ccccc2C)c2ccccc2n1 gave an inhibition [1] of 42.9%, an inhibition [2] of 42.2% and an inhibition [3] of 16.1%.

COc1ccc(CNC(=O)c2cc3c(=O)n4ccccc4nc3n(CCc3ccccc3)c2=N)cc1 was tested, and the inhibition [1] was 15.5%, the inhibition [2] was 12% and the inhibition [3] was 9.96%.

With Cc1ccccc1C1CCN(c2ncc(C(=O)NC3CC3)cc2Cl)CC1 the inhibition [1] was -1.43%, the inhibition [2] was 5.9% and the inhibition [3] was 2.12%.

COc1ccc(C23Oc4cc(OC)cc(OC)c4C2(O)C2(CC3c3ccccc3)SCCCS2)cc1 (configuration not stated) showed an inhibition [1] of 0.76%, an inhibition [2] of -0.16% and an inhibition [3] of 1.15%.

For NCC1CCCN1Cc1cccc(-c2ccc(-c3nc4ccccc4[nH]3)s2)c1 (configuration not stated), the inhibition [1] was 9.15%, the inhibition [2] was 8.03% and the inhibition [3] was 7.51%.

Work on N#Cc1cc(C(=O)c2cc(Br)ccc2O)cn(C2CCCCC2)c1=O yielded an inhibition [1] of 0.39%, an inhibition [2] of 1.1% and an inhibition [3] of 3.8%.

With CCOc1cccc2nc(NCCCNCc3ccc(Cl)c(Cl)c3)cc(NCCCNCc3ccc(Cl)c(Cl)c3)c12 the inhibition [1] was -3.5%, the inhibition [2] was -0.94% and the inhibition [3] was -0.45%.

CCCN(CCC)CC(O)COc1ccccc1C(=O)Nc1ccccc1 (configuration not stated) was tested, and the inhibition [1] was 1.49%, the inhibition [2] was 1.09% and the inhibition [3] was -5%.

O=C(/C=C/c1ccc(Cl)c(Cl)c1)N1CCC(CCN2CCc3[nH]c4ccccc4c3C2)CC1 gave an inhibition [1] of 12.4%, an inhibition [2] of 5.55% and an inhibition [3] of 4.33%.

For CC(C)C[C@H](Nc1ccnc(NCC2CCCCC2)n1)C(=O)NCCc1ccccc1, the inhibition [1] was 3.1%, the inhibition [2] was 0.57% and the inhibition [3] was 0.72%.

C=C1N(C)c2cc([N+](=O)[O-])c(N)cc2C1(C)C gave an inhibition [1] of 0.68%, an inhibition [2] of -0.1% and an inhibition [3] of -1.11%.

Work on CCCCCOc1ccc(C(O)C(CCC(CN2CCCCCC2)C(O)c2ccc(OCCCCC)cc2)CN2CCCCCC2)cc1 (configuration not stated) yielded an inhibition [1] of 3.22%, an inhibition [2] of 2.73% and an inhibition [3] of 1.43%.

In the case of COc1ccc(Nc2nccc(-c3ccc(NC(=O)c4cc5cc(F)ccc5[nH]4)cc3)n2)cc1, the inhibition [1] is reported as -0.57%, the inhibition [2] is reported as 0.09% and the inhibition [3] is reported as -1.37%.

COc1ccc2nccc(N3CCC(CCNCc4ccc5c(n4)NC(=O)CS5)CC3)c2c1 was tested, and the inhibition [1] was 6.54%, the inhibition [2] was 9.44% and the inhibition [3] was 2.78%.

For N#CCCN1CCN(Cc2ccc(-c3ccc(-c4nc5cc(F)ccc5[nH]4)s3)cc2)CC1, the inhibition [1] was 5.49%, the inhibition [2] was 0.84% and the inhibition [3] was 4.14%.

Cc1cccc2nc(-c3cccc(-c4ccc(NC(=O)Cc5ccccn5)cc4)c3)[nH]c12 was tested, and the inhibition [1] was 4.3%, the inhibition [2] was 2.5% and the inhibition [3] was 2.64%.

Work on COc1ccc(N2C(=O)C3C(C2=O)C2(C)c4ccccc4C3(C)c3ccccc32)c([N+](=O)[O-])c1 (configuration not stated) yielded an inhibition [1] of 9.9%, an inhibition [2] of 8.14% and an inhibition [3] of 9.94%.

Cc1ccc(-c2ccc3c(c2)C=C(C(=O)NC2CCN(CCNC(=O)c4cccc(C(F)(F)F)c4)CC2)CCC3)cc1 was tested, and the inhibition [1] was 5.7%, the inhibition [2] was 7.43% and the inhibition [3] was 7.77%.

COc1c(C2CCN(CCCCNC(=O)c3ccc(C)c(-c4ccc(C(F)(F)F)cc4)c3)CC2)ccc2c1CCCC2 gave an inhibition [1] of -1.99%, an inhibition [2] of -1.46% and an inhibition [3] of -0.09%.

For COc1ccc2nccc([C@@H](O)CN3CCC(NC(=O)/C=C/c4c[nH]c5c(C)cccc45)CC3)c2c1, the inhibition [1] was 1.59%, the inhibition [2] was 1.23% and the inhibition [3] was -5.23%.

For CCCc1cc(Cc2cnc(N)nc2N)cc(CCC)c1OCCCCC(=O)O, the inhibition [1] was 1.12%, the inhibition [2] was 1.3% and the inhibition [3] was 0.16%.

Molecule CCNc1cc(C(=O)N[C@@H](Cc2ccccc2)[C@H](O)CNC(C)CC(C)C)c(F)c(N2CCCCS2(=O)=O)c1 (some centres not stated) has an inhibition [1] of 2.89%, an inhibition [2] of 3.43% and an inhibition [3] of 2.55%.

Molecule CCCC1CCNC(C(O)c2ccnc3ccc(OC)cc23)C1 (configuration not stated) has an inhibition [1] of 1.89%, an inhibition [2] of 1.16% and an inhibition [3] of 2.16%.

Molecule FC(F)(F)c1cccc(CNC2CCN(CC3CCCCC3)CC2)c1 has an inhibition [1] of 5.19%, an inhibition [2] of 4.53% and an inhibition [3] of 3.27%.

For Cc1ccc(NS(=O)(=O)c2ccc(-c3ccccc3)cc2)c(Cn2cnc(N3CCCNCC3)cc2=O)c1, the inhibition [1] was 4.14%, the inhibition [2] was 3.45% and the inhibition [3] was -3.65%.

For C=CCOC(=O)N1CCC(CNCc2ccc(-c3cccc(-c4nc5ccccc5[nH]4)c3)cc2)C1 (configuration not stated), the inhibition [1] was 3.24%, the inhibition [2] was 1.73% and the inhibition [3] was 3.33%.

CN1CCN(c2cccc(-c3nnc(-c4ccc(OCC(=O)NCc5cccc(C(F)(F)F)c5)c([N+](=O)[O-])c4)o3)c2)CC1 gave an inhibition [1] of 8.88%, an inhibition [2] of 8.11% and an inhibition [3] of 6.46%.
